Compound activity as filed in PubChem.
Most compounds without a hit are left out; they make up all but 9.2% or so of the library.
NPC1 prom act = qHTS Assay for NPC1 Promoter Activators | Huh7 NPC1 promoter luciferase reporter, 24 h | Potency, µM (doses to about 9.22 µM), for the others: top-dose activation, most hits filed as activators | 2.4% of 320,000 active; note: % of control where 0% means no effect; nearly all actives have a fitted effect of over 60% in size
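NPC1 promoter–luciferase Huh7 cells; 24 h compound; luminescence.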
FLuc counter = qHTS profiling assay for firefly luciferase inhibitor/activator using purifed enzyme and Km concentrations of substrates (counterscreen for miR-21 project); Luciferin 4-monooxygenase (Photinus pyralis), P08659; purified FLuc, Km substrates, luminescence inhibition; Potency, µM (top dose mostly 57.5 µM), for the others: top-dose activity change, negative = inhibition, hits mostly inhibitors; AID 588342, 2011; 6.9% of 360,000 active;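 note: plate controls were vehicle for no effect and reference inhibitor for full effect; nearly all actives have a fitted effect of over 55% in size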
Target sequence (P08659 whole entry, looked up): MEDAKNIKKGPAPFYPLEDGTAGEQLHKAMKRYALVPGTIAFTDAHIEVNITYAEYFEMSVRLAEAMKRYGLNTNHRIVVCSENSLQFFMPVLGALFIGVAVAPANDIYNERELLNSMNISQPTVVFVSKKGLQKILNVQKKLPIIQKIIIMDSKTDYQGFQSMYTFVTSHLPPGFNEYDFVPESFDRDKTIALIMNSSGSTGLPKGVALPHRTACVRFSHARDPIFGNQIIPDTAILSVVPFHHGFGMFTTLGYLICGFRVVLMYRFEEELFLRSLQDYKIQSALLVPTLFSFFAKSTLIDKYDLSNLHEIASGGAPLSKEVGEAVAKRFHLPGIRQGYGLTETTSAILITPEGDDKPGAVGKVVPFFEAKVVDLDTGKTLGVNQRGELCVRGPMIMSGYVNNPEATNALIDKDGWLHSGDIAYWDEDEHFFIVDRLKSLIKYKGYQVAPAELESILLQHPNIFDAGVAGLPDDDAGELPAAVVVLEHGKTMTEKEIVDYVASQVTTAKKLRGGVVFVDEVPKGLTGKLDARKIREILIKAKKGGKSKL
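Purified P. pyralis luciferase (10nM final) with 10uM D-luciferin and 10uM ATP (Km levels) in 50mM Tris acetate pH 7.5, 10mM Mg acetate, 0.01% Tween-20, 0.05% BSA; qHTS 6-point titration, ~60 µM downward; luminescence read.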
ELG1 genotoxic = qHTS screen for small molecules that induce genotoxicity in human embryonic kidney (HEK293T) cells expressing luciferase-tagged ELG1. HEK293T ELG1-luciferase reporter, luminescence, 16 h. 1.3% of 330,000 active. Potency, µM (top dose mostly 46 µM), inactives show at the highest dose activity change, positive = activation, most hits filed as activators; note: % of control where 0% means no effect; nearly all actives have a fitted effect of over 60% in size
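Cells (2,000/well) expressing the ELG1-luciferase fusion are dosed by pin tool and kept 16 hr at 37 °C, 5% CO2. Signal comes from ONE-Glo luciferase reagent after 30 min at room temperature.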
ELG1 DNA repair = qHTS screen for small molecules that inhibit ELG1-dependent DNA repair in human embryonic kidney (HEK293T) cells expressing luciferase-tagged ELG1. HEK293T ELG1-luciferase reporter, luminescence, 16 h; DNA damage induced by 5-fluorouridine. Potency, µM (top dose mostly 46.1 µM), for the others: top-dose activity change, negative = inhibition, hits mostly inhibitors. 2.3% of 330,000 active. AID 504467, 2011; note: % is set by controls: 0 for no effect and ±100 for the full control effect; nearly all actives have a fitted effect of over 55% in size
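Cells (2,000 per well) received 5-fluorouridine plus test compound or DMSO and were incubated 16 hr at 37 °C, 5% CO2. Luciferase activity was read by luminescence 30 min after ONE-Glo addition; signal suppression marked inhibition of damage-induced ELG1 function.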
Rab9 promoter act = qHTS Assay for Rab9 Promoter Activators; Huh7 Rab9 promoter-luciferase reporter, luminescence, 24 h; Potency, µM (series often up to 9.22 µM), for inactives: at the highest dose activation, negative = inhibition, actives largely listed as activators; 2.8% of 320,000 active; AID 485297, 2010; note: % of control where 0% means no effect; nearly all actives have a fitted effect of over 60% in size
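Huh7 reporter line, Rab9 promoter upstream of luciferase. Compound exposure 24 h at 37 °C in reduced-serum medium with 10% FBS. Read-out: luminescence.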
SMN2 splice enh = qHTS Assay for Enhancers of SMN2 Splice Variant Expression | HEK293 SMN2-luciferase splicing reporter, luminescence, 30-36 h | Potency, µM (doses to about 46.1 µM), inactives show at the highest dose activity change, positive = activation, usual class: activators | 2.8% of 210,000 active | AID 1458, 2008; note: % of control where 0% means no effect; nearly all actives have a fitted effect of over 55% in size
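qHTS luciferase splicing reporter: luminescence rises when SMN2 exon 7 is included in transfected HEK293 cells. Compound exposure lasted 30-36 h at 37C, with 4.5 mM final sodium butyrate as control, followed by a ONE-Glo read.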
An asterisk follows results filed as active; ? = inconclusive; . = not tested or not shown; [ ] = another dose, or the depositor's remark. Calls come from the whole dose curve; as a rule, active = well fitted curve in the direction sought with a large enough effect; inconclusive = small, poorly fitted or top-dose-only effect, or another doubt; inactive = no such curve, though single readings can be large; an effect the other way counts as inactive or inconclusive. Potency is the fitted concentration of half-maximal effect.

SMILES	NPC1 prom act	FLuc counter	ELG1 genotoxic	ELG1 DNA repair	Rab9 promoter act	SMN2 splice enh
COc1ccc(C(CC(=O)Nc2cc(OC)c(OC)c(OC)c2)N2Cc3ccccc3C2=O)cc1 (stereo not given)	.	-11%	.	.	.	.
O=C(Cc1sc(Nc2ccccc2)nc1-c1ccccc1)NCc1ccccn1	?	19µM*	?	?	?	13µM*
Cc1ccc(S(=O)(=O)N[C@H](C(=O)OCn2nnc3ccccc3c2=O)C(C)C)cc1	0%	1%	-8%	21µM*	-6%	-45%
Cc1ccc2nc(-c3ccc(C)c(NC(=O)CSc4ccc(Cl)cc4)c3)oc2c1	.	5.4µM*	.	.	.	?
COc1ccc(CC(=O)Nc2cccc(-c3nnc(-c4ccco4)o3)c2)cc1	0%	-8%	-8%	?	2%	-18%
Cc1ccc(C)c(/C=C2\N=C(c3ccccc3F)OC2=O)c1	-8%	?	2%	-10%	6%	.
Cc1ccccc1C(=O)NCc1nc2cccnc2n1Cc1ccccc1	.	-2%	.	.	.	.
O=C(NNS(=O)(=O)c1ccccc1)c1csc(-c2cccnc2)n1	-3%	0%	-8%	12µM*	-2%	.
Cc1cccc(N=Nc2c(C)nn(-c3ccccc3)c2N)c1C	24%	13µM*	?	?	?	?
CCCN1C(=O)CN(C2CCCCCC2)C(=O)C1c1ccc(OCC)c(OC)c1 (stereo not given)	.	-3%	.	.	.	.
Cc1ccc(SCC(=O)O/N=C(\N)c2cccnc2)cc1	-4%	-17%	?	?	0%	.
Cc1cc(OCc2cc(C(=O)NC(C)c3c(C)nn(C)c3C)no2)cc(C)c1Cl (stereo not given)	2.5µM*	6.7µM*	?	?	2.2µM*	.
O=c1c(-c2cccc(F)c2)nc2cncnc2n1Cc1ccccc1	.	.	.	.	.	-25%
COc1ccc(CCNC(=O)c2cc3c(=O)[nH]c4ccc(C)cc4c3s2)cc1OC	.	-7%	.	.	.	-7%
CCOC(=O)N1CCC(NC(=O)c2cc3c(C)nc4ccccc4c3o2)CC1	-4%	-2%	-11%	13µM*	1%	-34%
O=C(CCc1ccc(S(=O)(=O)NCCc2ccccc2)cc1)N1CCN(Cc2ccc3c(c2)OCO3)CC1	-1%	2%	-19%	23µM*	-9%	-22%
O=C(/C=C/c1ccc(Br)cc1)c1ccco1	1%	3.4µM*	?	?	4%	-3%[1.84 µM]
O=C(O)Cc1ccc(NS(=O)(=O)c2ccc3ccccc3c2)cc1	-2%	2%	3%	1%	-1%	.
COc1cc(SSc2cc(OC)cc([N+](=O)[O-])c2N)c(N)c([N+](=O)[O-])c1	-2%	8.5µM*	-8%	7%	0%	.
Cc1cccc(C)c1-n1ncc(C(=O)O)c1C1CCN(C(=O)OC(C)(C)C)CC1	.	-2%	.	.	.	-7%
Cc1ccc2c(C)c(C(=O)N(Cc3ccc(N(C)C)cc3)C3CCS(=O)(=O)C3)oc2c1 (stereo not given)	-6%	1%	-1%	16µM*	5%	.
Cc1nc(C(C)NC(=O)CCc2nnc(CCCc3ccccc3)o2)c(C)s1 (stereo not given)	?	15µM*	?	?	2.8µM*	16µM*
Brc1ccc(-c2cn3ccccc3n2)s1	1µM*	0.76µM*	0.65µM*	?	0.35µM*	7.1µM*
CCCCNC(=O)C1CC(c2cccc([N+](=O)[O-])c2)=NO1 (stereo not given)	2.8µM*	11µM*	?	?	2.8µM*	?
Nc1c(N)c2ccccc2oc1=O	8%	-13%	5%	?	1%	3%
Cc1csc(NC(=O)CSC2=NS(=O)(=O)c3cc(F)ccc3N2)n1	1%	-5%	0%	4%	-3%	.
c1ccc2c(COn3nnc4ccccc43)cccc2c1	?	11µM*	8.9µM*	?	2.5µM*	.
